Structures can show the parent of a compound that is named as a salt. Where two headings read alike, the source gives them in different places. In all, about 3,300 compounds went through this assay and about 95 (3%) showed an effect of 50% or more. This is one part of a sample in which strong results are shown more often than they occur. Peptide text beside a SMILES is read from it.

57 compounds from article PMC12431657, “Discovery and mechanistic insights of dibenzoylmethane as a broad spectrum inhibitor of coronavirus” (PLOS Pathogens, 2025) can be followed below.

This test relates to HCoV-229E. Details: species or system Huh-7; HTS, protection from HCoV-229E induced cell death, luminescent cell viability (CellCounting-Lite 2.0), inhibition rate. The note with it: 24 h post infection, 1 h compound pre-incubation, 10 µM, inhibitor.

With `C=C(C)[C@@H]1CC=C(CO)CC1` [(S)-(−)-Perillyl alcohol], the “229E Inhibition rate” value is on record as 9.9%. Take `C[C@H]1CC[C@@H]2[C@@H](C)[C@H]3[C@H](C[C@H]4[C@@H]5CC=C6C[C@@H](O)CC[C@]6(C)[C@H]5CC[C@]34C)N2C1` [Solanidine]: the “229E Inhibition rate” value was determined as 24.2%. As for `C=C[C@H]1CN2CC[C@H]1C[C@@H]2[C@@H](O)c1ccnc2ccccc12` [Cinchonine], the “229E Inhibition rate” value was 53.6%. On to `C=C[C@H]1CN2CC[C@H]1C[C@@H]2[C@@H](O)c1ccnc2ccc(OC)cc12` [Quinidine hydrochloride monohydrate], for which, where the note is “229E Inhibition rate, 24 h”, the “229E Inhibition rate” value was 48.6%. With `C=C[C@H]1CN2CC[C@H]1C[C@H]2[C@H](O)c1ccnc2ccccc12` [Cinchonidine], the “229E Inhibition rate” value is given as 13.4%.

For the compound `CC1(C)CCC[C@](C)([C@H]2CC[C@]3(C)[C@@H]2[C@H](O)C[C@@H]2[C@@]4(C)CC[C@H](O)C(C)(C)[C@@H]4[C@@H](O)C[C@]23C)O1` [Panaxatriol], the “229E Inhibition rate” value is 15.9%. As for `CC(C)=CCCC(C)CCO` (stereo not drawn) [Citronellol], the “229E Inhibition rate” value stood at 12.8%. On the same count and under the same terms, for `CC1(C)CC[C@]2(C(=O)O[C@@H]3O[C@H](CO)[C@@H](O)[C@H](O)[C@H]3O)CC[C@]3(C)C(=CC[C@@H]4[C@@]5(C)CC[C@H](O[C@@H]6O[C@H](C(=O)O)[C@@H](O)[C@H](O[C@@H]7OC[C@@H](O)[C@H](O)[C@H]7O)[C@H]6O)C(C)(C)[C@@H]5CC[C@]43C)[C@@H]2C1` [Momordin IIc] the value was 29.6%; for `CC(=O)[C@H]1CC[C@H]2[C@@H]3CC=C4C[C@@H](OS(=O)(=O)O)CC[C@]4(C)[C@H]3CC[C@]12C` [Pregnenolone monosulfate (sodium)], 55.9%.

Regarding `CC(C)CCC[C@@H](C)[C@H]1CC[C@H]2[C@@H]3CC=C4C[C@@H](OS(=O)(=O)O)CC[C@]4(C)[C@H]3CC[C@]12C` [Cholesteryl sulfate (sodium)], the “229E Inhibition rate” value was found to be 7.6%. Still for that read-out and setting: for `CC(=O)[C@H]1CC[C@H]2[C@@H]3CC=C4C[C@@H](O)CC[C@]4(C)[C@H]3CC[C@]12C` [Pregnenolone] the value was 40.7%; for `CC1(C)C(=O)[C@]2(C)CC[C@H]1C2` [(-)-Fenchone], 23.7%; for `C=C1C[C@@]23CC[C@H]4[C@@](C)(CCC[C@@]4(C)C(=O)O[C@@H]4O[C@H](CO)[C@@H](O)[C@H](O[C@@H]5O[C@H](CO)[C@@H](O)[C@H](O)[C@H]5O)[C@H]4O[C@@H]4O[C@H](CO)[C@@H](O)[C@H](O)[C@H]4O)[C@@H]2CC[C@]1(O[C@@H]1O[C@H](CO)[C@@H](O)[C@H](O[C@@H]2O[C@H](CO)[C@@H](O)[C@H](O)[C@H]2O)[C@H]1O[C@@H]1O[C@H](CO)[C@@H](O)[C@H](O)[C@H]1O)C3` [Rebaudioside M], 19.5%. Still for that read-out and setting: for `OC[C@H]1O[C@@](CO)(OC[C@@]2(O[C@H]3O[C@H](CO)[C@@H](O)[C@H](O)[C@H]3O)O[C@H](CO)[C@@H](O)[C@@H]2O)[C@@H](O)[C@@H]1O` [1-Kestose] the value was 18.6%; for `CC[C@H](C)[C@@H]1NC(=O)[C@@H]2CCCN2C(=O)[C@@H]2CCCN2C(=O)[C@@H]2CCCN2C(=O)[C@H](CC(C)C)NC(=O)CNC(=O)CNC(=O)[C@H](Cc2ccccc2)NC1=O` [Heterophyllin B] (cyclo(FGGLPPPI)), 12.9%; for `O=C(OCc1ccccc1)c1ccccc1` [Benzyl benzoate], 12.5%.

With `O=C(OCc1ccccc1)c1ccccc1O` [Benzyl salicylate], the “229E Inhibition rate” value is 24.5%. With `CC(=O)OCc1ccccc1` [Benzyl acetate], the “229E Inhibition rate” value came out at 50.3%. Same read-out and setting: for `C[C@H]1O[C@@H](Oc2ccc(COC(=O)CC(O)(CC(=O)OCc3ccc(O[C@@H]4O[C@H](CO)[C@@H](O)[C@H](O)[C@H]4O)cc3)C(=O)Oc3ccc(O[C@H]4O[C@H](CO)[C@@H](O)[C@H](O)[C@H]4O)cc3)cc2)[C@H](O)[C@@H](O)[C@@H]1O` (stereo partly drawn) [Parishin] the value was 9.7%; for `O=C1CC(C(=O)O)c2c1oc(=O)c1cc(O)c(O)c(O)c21` (stereo not drawn) [Brevifolincarboxylic acid], 6.4%; for `C[C@H]1[C@H](C)CC[C@]2(C)CC[C@]3(C)C(=CC[C@@H]4[C@@]5(C)CC[C@@H](O)[C@](C)(C(=O)O)[C@@H]5CC[C@]43C)[C@H]12` [β-Boswellic acid], 22.5%. With `CCCCCCCCCCCCCCCCCCCCCCCC(=O)OC` [Methyl tetracosanoate], the “229E Inhibition rate” value is 11.5%. Still for that read-out and setting: to `CCCCCCCCCCCCCCCCCC(=O)OC` [Methyl stearate] belongs 17.9%. Same read-out and setting: to `CCCCCCCCCCC(=O)OC` [Methyl undecanoate] belongs 56.2%.

With `C=C1C[C@@]23CC[C@H]4[C@@](C)(CCC[C@@]4(C)C(=O)O)[C@@H]2CC[C@]1(O[C@@H]1O[C@H](CO)[C@@H](O)[C@H](O[C@@H]2O[C@H](CO)[C@@H](O)[C@H](O)[C@H]2O)[C@H]1O[C@@H]1O[C@H](CO)[C@@H](O)[C@H](O)[C@H]1O)C3` [Rebaudioside B], the “229E Inhibition rate” value was found to be 36.9%. Take `COc1cc(/C=C/C=O)ccc1O` [Coniferaldehyde]: the “229E Inhibition rate” value turned out to be 38.5%. For `Nc1ncnc2c1ncn2[C@H]1C[C@H](O)[C@@H](CO)O1` [2'-Deoxyadenosine monohydrate], the “229E Inhibition rate” value (229E Inhibition rate, 24 h) is 8.6%. As for `Nc1ncnc2c1ncn2[C@@H]1C[C@H](CO)[C@@H](O)[C@H]1O` [Aristeromycin], the “229E Inhibition rate” value turned out to be 57.5%. Same read-out and setting: for `Nc1ncnc2c1ncn2[C@@H]1O[C@H](CO)C[C@H]1O` [Cordycepin] the value was 15.3%. Take `O=C(/C=C/c1ccccc1)c1ccccc1` [trans-Chalcone]: under “229E Inhibition rate, 24 h”, the “229E Inhibition rate” value is 5.4%. `O=C1C[C@@](O)(C(=O)O)[C@@H](C(=O)O)O1` [(-)-Hydroxycitric acid lactone]: the “229E Inhibition rate” value was 7.8%. Take `O=C(O)CCCC(O)C(=O)O` (stereo not drawn) [2-Hydroxyadipic acid]: the “229E Inhibition rate” value amounted to 14.9%. The same measure, in the same setting: for `C[S@@+]([O-])CCCCN=C=S` [(R)-sulforaphane] the value was 54%; for `C=C1C(=O)[C@@]23[C@@H]4OC5O[C@@]2(O)[C@@H](O)[C@@H]2C(C)(C)CC[C@@H](O)[C@]52[C@@H]3CC[C@@H]14` [ponicidin], 95.6%. Still for that read-out and setting: for `C=C1C(=O)[C@@]23[C@H](O)C[C@@H]4C(C)(C)CC[C@H](O)[C@@]4(CO)[C@@H]2CC[C@@H]1[C@H]3O` [Kamebakaurin] the value was 0%; for `C=C1C(=O)[C@]23[C@H](O)[C@H]1CC[C@H]2[C@@]12CO[C@]3(O)[C@@H](O)[C@@H]1C(C)(C)CC[C@@H]2O` [Oridonin], 0%. Take `COc1c2ccoc2c(O)c2oc(=O)ccc12` [8-Hydroxybergapten]: the “229E Inhibition rate” value is reported as 7.9%. With `C/C=C1\C(=O)C[C@H]2[C@@H]3CCC4=CC(=O)CC[C@]4(C)[C@H]3CC[C@]12C` [(Z)-Guggulsterone], where the note is “229E Inhibition rate, 24 h”, the “229E Inhibition rate” value came to 6.7%. For `C/C=C(\C)C(=O)OC1c2c(ccc3ccc(=O)oc23)OC(C)(C)C1OC(=O)/C(C)=C/C` (stereo not drawn) [Praeruptorin B], the “229E Inhibition rate” value came to 53.9%.

`C/C=C(/C)C(=O)O[C@@H]1c2c(ccc3ccc(=O)oc23)OC(C)(C)[C@@H]1OC(=O)/C(C)=C\C` [(-)-Anomalin]: the “229E Inhibition rate” value is 51.7%. For the compound `C/C=C(/C)C(=O)O[C@H]1[C@@H](OC(=O)CC(C)C)c2c(ccc3ccc(=O)oc23)OC1(C)C` [Praeruptorin E], the “229E Inhibition rate” value is given as 43.4%. For `C/C=C(/C)C(=O)O[C@@H]1c2c(ccc3ccc(=O)oc23)OC(C)(C)[C@@H]1OC(C)=O` [Pteryxin], the “229E Inhibition rate” value is recorded as 4.8%. Same read-out and setting: to `C/C=C(/C)C(=O)O[C@H]1[C@@H](OC(C)=O)c2c(ccc3ccc(=O)oc23)OC1(C)C` [Praeruptorin A] belongs 19.1%. On the same count and under the same terms, for `C/C=C(/C)C(=O)O[C@@H]1[C@H](OC(=O)CC(C)C)c2c(ccc3ccc(=O)oc23)OC1(C)C` [Praeruptorin C] the value was 32.9%. As for `CC(C)=CCc1c2ccoc2c(O)c2oc(=O)ccc12` [Alloimperatorin], the “229E Inhibition rate” value is 0%. In the case of `c1c2c(cc3c1OCO3)-c1cc3ccc4c(c3c[n+]1CC2)OCO4` [Coptisine (chloride)], the “229E Inhibition rate” value (229E Inhibition rate, 24 h) amounted to 32%. For `O=C(O)C1CSSC1` [Asparagusic acid], the “229E Inhibition rate” value is 15.6%.

For the compound `CC(C)C[C@H](NC(=O)CN)C(=O)O` [Glycyl-L-leucine], the “229E Inhibition rate” value is given as 13.8%. Still for that read-out and setting: for `O=C1c2c(O)cc(O)cc2O[C@H](c2ccc(O)cc2)[C@H]1O` [Dihydrokaempferol] the value was 9.9%; for `C=C(C)[C@H](CC=C(C)C)Cc1c(O)cc(O)c2c1O[C@H](c1ccccc1O)CC2=O` [Kushenol A], 10.8%. The same measure, in the same setting: for `C=C(C)[C@H](CC=C(C)C)Cc1c(O)cc(OC)c2c1O[C@H](c1ccc(O)cc1O)CC2=O` [Kurarinone] the value was 19.7%; for `C=C(C)[C@H](CC=C(C)C)Cc1c(O)cc(OC)c2c1O[C@H](c1ccc(O)cc1OC)CC2=O` [(2S)-2'-Methoxykurarinone], 62.1%. On the same count and under the same terms, for `COc1cc(O)c(CC=C(C)C)c2c1C(=O)CC(c1ccc(O)cc1)O2` (stereo not drawn) [Isoxanthohumol] the value was 23.6%; for `C=C(C)[C@H](CC=C(C)C)Cc1c(O)cc(O)c2c1O[C@H](c1ccc(O)cc1O)CC2=O` [sophoraflavanone G], 75.7%; for `C=C(C)[C@H](CC=C(C)C)Cc1c(O)cc(OC)c2c1O[C@H](c1ccc(O)cc1O)[C@@H](O)C2=O` [Kushenol I], 6.5%. Turning to `C[C@H](O)[C@H](O)C1=Nc2c(nc(N)[nH]c2=O)NC1` [7,8-Dihydro-L-biopterin], the “229E Inhibition rate” value is recorded as 24.5%. As to `N[C@@H](CCC(=O)O)C(=O)O` [L-Glutamic acid (monosodium salt)], the “229E Inhibition rate” value (229E Inhibition rate, 24 h) came out at 12%.
